The campaign covered roughly 1,600 compounds. About 410 (26%) were called active.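 The calls were made as follows: active = mean inhibition over triplicates above the low-control well mean plus 3 SD, set per campaign (cut at about 13% in these data); inactive = the rest.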 The list is a sample of the results.

The assay in a line: nonselective cAMP signaling inhibitors, parental cells, counter-screen for MC4R biased antagonist project, cell-based, TR-FRET, U2OS, forskolin, triplicate (AID 602193).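 Also: signal is single emission at 671 nm which falls as cellular cAMP rises; 0% = forskolin-stimulated wells and 100% = buffer without forskolin.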 Particulars: LANCE TR-FRET, at 6.5 µM, stronger effect = higher value. (In general: The purpose of a counterscreen is to sort out artefacts and off-target activity.)
As usually defined, the inhibition is the drop in the measured response relative to a control, in per cent. In the case of `COc1ccc(CCNC(=O)COC(=O)c2cnc(Cl)c(Cl)c2)cc1`, the inhibition was 17.2% (active).

On to `COC(=O)[C@H](Cc1ccccc1)NC(=O)[C@@H]1C[C@H]1[C@@H](NC(=O)OCc1ccccc1)c1ccccc1`, for which the inhibition is 12% (inactive). For `CN(CC(=O)NCCc1ccccn1)S(=O)(=O)c1ccc(Cl)cc1` the value was -1.11% (inactive); for `CCOc1ccc(Nc2nc(Cl)nc(N3CCN(c4ccc(OC)cc4)CC3)n2)cc1`, 11.2% (inactive); for `CC(C)(C)OC(=O)N1CCC(NC(=O)c2[nH]cnc2C(=O)N[C@@H](Cc2ccccc2)C(=O)OCc2ccccc2)CC1`, 16.5% (active). For `COc1ccccc1N(CC(=O)N/N=C(\C)c1ccccc1O)S(=O)(=O)c1ccc(C)cc1` the value was 5.78% (inactive). For `O=C(Nc1nnc(Cc2ccc(Cl)cc2)s1)c1cccnc1` the value was -0.09% (inactive); for `CC(=O)N1CCN(S(=O)(=O)c2c(F)cc(F)c(Cl)c2F)CC1`, 15.9% (active); for `C#Cc1cc(N2CCN(C(=O)c3ccoc3)CC2)n2nc(-c3cccc(Cl)c3)cc2n1`, 6.98% (inactive). For the compound `CC1(C)Cc2ccccc2-c2[nH]c(=S)[nH]c(=O)c21`, the inhibition was 22.1% (active). For `COCCCNC(=O)/C(C#N)=C/c1c(N2CCCCCC2)nc2ccccn2c1=O` the value was 9.32% (inactive); for `Cc1ccc(CSc2nnc(-c3cnccn3)n2C)cc1`, -1.1% (inactive); for `COc1cccc(OC)c1C(=O)Nc1c(C(=O)N2CCN(c3ccccn3)CC2)oc2ccccc12`, -1.8% (inactive). As for `Cc1c(Cl)cccc1NC(=O)[C@@]1(CC(=O)O)CC(/C=C/c2ccccc2)=NO1`, the inhibition is 0.29% (inactive). For `O=C(Nc1nccs1)c1cc(S(=O)(=O)N2CCOCC2)c(Cl)cc1Cl`, the inhibition is 10.5% (inactive). In the case of `CCOC(=O)c1c(NC(=O)CCl)sc(C(=O)N(CC)CC)c1C` it was 17.7% (active); in that of `CC(C)Oc1c(Br)cc(Br)cc1/C=N/NC(N)=S`, 19.3% (active); in that of `COc1ccc(CCNC(=O)c2cnc(Cl)c(Cl)c2)cc1`, 13.7% (active). In the case of `CC1(C)C(c2cccs2)=[N+]([O-])C2(CCCCC2=O)N1O` (configuration not stated) it was -3.22% (inactive); in that of `CC(C)Oc1ccc(/C=C(\NC(=O)/C=C/c2ccco2)C(=O)NCCc2nc3ccccc3[nH]2)cc1`, 2.02% (inactive); in that of `O=C(Nc1ccccc1Cl)/C(Cl)=C(\Cl)S(=O)c1ccccc1` (configuration not stated), -0.54% (inactive). Consider `Cc1ccccc1-c1n[nH]c(=S)n1/N=C/c1ccc(-c2ccccc2Br)o1`, for which the inhibition is 0.55% (inactive).

In the case of `CCOC(=O)c1c(-c2ccccc2)oc2cc(Br)c(O)c(C=O)c12`, the inhibition is 30.2% (active). On to `CCCC(C(=O)n1nc(C)cc1C)C(NS(=O)(=O)c1ccc(C)cc1)c1ccccc1` (configuration not stated), for which the inhibition was 3.42% (inactive). For `O=C1/C(=C\c2ccc([N+](=O)[O-])cc2)CS(=O)(=O)C/C1=C/c1ccc([N+](=O)[O-])cc1` the value was 26.1% (active); for `O=C(O)CCn1cc(/C=C/C(=O)c2ccc(Cl)cc2)c(-c2cccc(Br)c2)n1`, -0.6% (inactive). For `O=C(OCC(=O)N1CCCCCC1)c1cnc(Cl)c(Cl)c1` the value was 21.2% (active). For the compound `CCCCOC(=O)CNc1nnc(SCC(=O)OCC)[nH]c1=O`, the inhibition was 34.4% (active).

`COc1ccc(-c2nc3n(c(=O)c2C#N)CCS3)c(OC)c1`: the inhibition was -2.32% (inactive). Take `CC(NS(=O)(=O)c1ccc(Br)cc1)C(=O)NCC1CCCO1` (configuration not stated): the inhibition was 4.96% (inactive). Regarding `CCOC(=O)c1cc(C)nc(S(C)(=O)=O)c1C#N`, the inhibition was 9.09% (inactive).

For `N#C/C=C1\Sc2ccccc2C(=O)N1CC(=O)N1CCN(S(=O)(=O)c2ccccc2)CC1`, the inhibition is 7.11% (inactive). For the compound `COc1ccc(-c2n[nH]c(C)c2-c2ccccc2OC)c(O)c1`, the inhibition was 4.68% (inactive). As to `O=C(COC(=O)Cn1cnc2ccccc2c1=O)NCC12CC3CC(CC(C3)C1)C2`, the inhibition was 19% (active). With `Cc1ccc(NC(=O)COC(=O)CNC(=O)c2ccc(Cl)cc2Cl)cc1S(=O)(=O)N1CCOCC1`, the inhibition is 7.9% (inactive). Consider `COc1ccc2sc(-c3ccc(S(C)(=O)=O)cc3)c(-c3ccc(C(N)=O)cc3)c2c1`, for which the inhibition was 6.51% (inactive). Take `CN(C)C(CNC(=O)CCCOc1ccccc1)c1ccco1` (configuration not stated): the inhibition is -0.67% (inactive).

As to `COC(=O)c1sc(-c2ccc(C(C)(C)C)cc2)cc1NC(=O)/C=C/C(=O)O`, the inhibition was 1.28% (inactive). In the case of `C=Cn1c(C(=O)O)ccc1-c1ccc(OC)cc1` it was -3.83% (inactive). For `Cc1ccc(NC(=O)C(C)OC(=O)Cc2c[nH]c3ccccc23)cc1S(=O)(=O)N1CCOCC1` (configuration not stated) the value was 2.7% (inactive); for `COc1ccc(C(C[N+](=O)[O-])n2nc(C)cc2C)cc1` (configuration not stated), 16.1% (active). Consider `O=C(CSc1nc2ccc(Nc3nc(N4CCOCC4)nc(N4CCOCC4)n3)cc2s1)NCc1ccco1`, for which the inhibition was -2.96% (inactive).

In the case of `O=C(COC(=O)[C@H](Cc1ccccc1)NC(=O)c1cccs1)Nc1cc(F)ccc1F`, the inhibition is 13.2% (active).

With `Cc1ccc(NS(=O)(=O)c2ccc(C)c(NC(=O)COc3ccc4ccccc4c3)c2)c(C)c1`, the inhibition was 2.54% (inactive). As for `O=S(=O)(NCc1ccco1)c1cnc(Cl)c(Cl)c1`, the inhibition was 21.1% (active). As for `Cc1ccc(C(C(=O)NCC2CCCO2)N(C(=O)c2snc(C(N)=O)c2N)c2ccc(C(C)C)cc2)o1` (configuration not stated), the inhibition was 0.79% (inactive). For `Cc1nnc(N/N=C/C2CC=CCC2)[nH]c1=O` (configuration not stated) the value was -2.01% (inactive); for `Cc1c(CCC(=O)O)c(=O)oc2cc(OCc3ccc(Br)cc3)ccc12`, 2.85% (inactive); for `O=C(NCCc1c[nH]c2ccccc12)c1cccc(Br)c1`, 2.29% (inactive). In the case of `Cc1ccc(-c2nnc(CN3CCN(C)CC3)o2)cc1` it was -0.67% (inactive); in that of `COc1ccc(-n2nc(C(=O)Nc3cc(OC)c(OC)c(OC)c3)c3ccccc3c2=O)c(OC)c1`, 6.04% (inactive); in that of `COc1ccc2oc(N)c(C=O)c(=O)c2c1`, -1.23% (inactive).

With `Cc1ccc(NC(=O)c2c(NC(=O)CCC(=O)O)sc3c2CCCCC3)cc1`, the inhibition is 3.65% (inactive).

Take `COc1ccc(Oc2c(Cl)cnn(-c3ccccc3)c2=O)cc1`: the inhibition is 38.1% (active). As for `O=C(Nc1ccc(F)c([N+](=O)[O-])c1)C1CC(=O)N(Cc2ccccc2)C1` (configuration not stated), the inhibition was 8.59% (inactive).

Take `CSc1nnc(NC(=O)c2nc(S(=O)(=O)Cc3ccc(C)cc3)ncc2Cl)s1`: the inhibition was 26.5% (active). Take `Cc1ccc(S(=O)(=O)CCC(=O)OCC(=O)N(C)Cc2ccccc2)cc1`: the inhibition is 1.96% (inactive). In the case of `Cc1cccc(OCC(O)Cn2c(N3CCCCC3)nc3c2c(=O)[nH]c(=O)n3C)c1` (configuration not stated) it was 2.12% (inactive); in that of `Cc1ccc(S(=O)(=O)N(C)CC(=O)OCC(=O)N2CC(=O)Nc3ccccc32)cc1`, 17.6% (active); in that of `O=C(COC(=O)c1c2c(nc3ccccc13)CCCC2)c1ccc(Br)s1`, 4.15% (inactive). For `CCOC(=O)C(C)n1cnc2sc(C)c(C)c2c1=O` (configuration not stated) the value was 4.97% (inactive); for `Cc1ccc(C)c(S(=O)(=O)N2CCN(CC(=O)Nc3ccc([N+](=O)[O-])cc3)CC2)c1`, -1.3% (inactive); for `Cc1nc2ccccc2c(=O)n1NC(=O)c1ccc(Cl)c([N+](=O)[O-])c1`, 18.5% (active). For `COc1ccc(Cl)cc1-c1cc(C(=O)Nc2cc(OC)c(OC)c(OC)c2)[nH]n1` the value was -12.1% (inactive); for `N#Cc1c(-c2cccs2)nc(SCC(=O)c2ccc(Br)cc2)[nH]c1=O`, 12.9% (inactive); for `COc1ccc(/C=N/OCC(=O)N(Cc2ccccc2)c2ccccc2C(=O)O)cc1`, -3.38% (inactive). `O=C(NCC1CCN(Cc2ccccc2Cl)CC1)Nc1cccc(Cl)c1`: the inhibition was -1.82% (inactive).

As for `CCOC(=O)CSc1nc(N2CCOCC2)c2c(c1C#N)CC(C(C)C)OC2` (configuration not stated), the inhibition was 3.57% (inactive).

For `COc1ccc(C(C)C)cc1S(=O)(=O)Nc1ncn[nH]1`, the inhibition was 0.13% (inactive). Take `O=C(c1ccc2c(c1)N(Cc1ccc(F)cc1)C(=O)c1ccccc1S2(=O)=O)N1CCN(c2ccccn2)CC1`: the inhibition is 1.79% (inactive).

As to `Cc1ccc(Sc2ccc(NC(=O)c3ccc(F)cc3)cc2C#N)cc1`, the inhibition was 5.25% (inactive). Take `Cc1ccc(S(=O)(=O)N(C)CC(=O)OCC(=O)Nc2ccccc2)cc1`: the inhibition is 14.4% (active). On to `O=C(Cn1nnc2ccccc2c1=O)Nc1cc(C(F)(F)F)ccc1N1CCOCC1`, for which the inhibition was -0.34% (inactive). On to `CC(=O)Nc1ccc(Sc2ccccc2C(=O)N2CCCC2)cn1`, for which the inhibition is -1.96% (inactive). For `O=C(NC1=CC(=O)c2ccccc2C1=O)c1ccccc1` the value was -5.71% (inactive); for `CCN(CC(=O)NCCCN1CCOCC1)S(=O)(=O)c1cc(Cl)ccc1Cl`, -1.05% (inactive); for `Cc1ccc(OCC(=O)Nc2ccc(NC(=O)c3cccs3)cc2)c(C)c1`, -2.94% (inactive).
